# Compound activity from PubChem.
# In the library only some 12% were active in any assay of this set; here they are far more common.
# PLK1 PBD inh – PLK1 (human) polo-box domain binding inhibition | hit rate 2.8% among 360,000 | Plk1 PBD binding of FITC phosphopeptide, fluorescence polarization | Potency, µM, inactives show max response, negative = inhibition, usual class: inhibitors | P53350 | AID 720504; further: series mostly up to about 57 µM; nearly all actives have a fitted effect of over 65% in size
# ALDH1A1 inh – blocks purified human ALDH1A1 activity | P00352 | Purified ALDH1A1, NADH fluorescence, propionaldehyde substrate | Potency, µM (doses to about 75.3 µM), inactives show at the top dose activity, negative = inhibition, most hits filed as inhibitors | hit rate 7.3% among 220,000 | AID 1030; active means well fitted inhibition curve with a large enough effect, not every such curve was filed as active; inconclusive means small, poorly fitted or top-dose-only effect, or another doubt; inactive means no such curve, though single readings can be large or run the other way;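 further: plate controls were no enzyme wells and a reference inhibitor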
# Target sequence (P00352 whole entry, looked up): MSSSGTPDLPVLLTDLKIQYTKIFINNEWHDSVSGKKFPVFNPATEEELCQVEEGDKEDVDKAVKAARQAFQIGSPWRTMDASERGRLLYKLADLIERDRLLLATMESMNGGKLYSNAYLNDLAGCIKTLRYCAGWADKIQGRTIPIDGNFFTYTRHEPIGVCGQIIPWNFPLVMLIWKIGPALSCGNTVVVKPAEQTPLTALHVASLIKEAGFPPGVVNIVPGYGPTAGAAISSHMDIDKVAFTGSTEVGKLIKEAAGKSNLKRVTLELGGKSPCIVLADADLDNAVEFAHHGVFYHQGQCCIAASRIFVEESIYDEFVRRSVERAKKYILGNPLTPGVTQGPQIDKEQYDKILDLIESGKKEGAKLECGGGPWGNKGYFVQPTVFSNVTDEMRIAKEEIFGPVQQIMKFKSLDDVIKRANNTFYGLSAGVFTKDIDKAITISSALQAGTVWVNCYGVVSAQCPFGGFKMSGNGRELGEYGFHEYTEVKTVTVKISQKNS
# RORgamma inh – ROR gamma (mouse) transcription inhibition; hit rate 5.4% among 310,000; Drosophila S2 Gal4-RORgamma UAS-luciferase reporter, 20 h; Potency, µM (highest dose often 53.6 µM), inactives show top-dose activity change, negative = inhibition, actives largely listed as inhibitors; further: nearly all actives have a fitted effect of over 60% in size
#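 Luminescence from a UAS-regulated Photinus luciferase reporter in stably transfected Drosophila Schneider cells is measured; decreased signal marks ROR gamma inhibition. Fusion expression is induced by 700 uM copper sulfate for 20 hr.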
# VP16 counter – Gal4-VP16 reporter inhibition counter-screen; Drosophila S2 Gal4-VP16 UAS-luciferase, luminescence, 20 h; Potency, µM (doses to about 53.6 µM), for inactives: at the top dose activity, negative = inhibition, usual class: inhibitors; hit rate 3.5% among 310,000; AID 2546;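 further: Gal4-VP16 expression switched on by copper sulfate through the metallothionein promoter; nearly all actives have a fitted effect of over 50% in size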
# Sfp PPTase inh – Sfp phosphopantetheinyl transferase inhibition; Q9F4F7; Biochemical Sfp PPTase activity, qHTS; Potency, µM, without a hit: largest response in the series, negative = inhibition, hits mostly inhibitors; hit rate 3.5% among 310,000;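 further: the enzyme is Sfp with the accession as filed and its product quenches rhodamine fluorescence; 0% = enzyme reaction without inhibitor and -100% = no enzyme wells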
#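 Sfp 15 nM + cpd, 15 min RT; start w/ rhodamine-CoA 5 uM, BHQ-2-YbbR 12.5 uM (final); 50 mM Hepes pH 7.6, 10 mM MgCl2, 0.01% NP-40, 0.01% BSA; read 525/598 nm at 0 and 30 min.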
# The depositor's hits bear a star; ? = inconclusive; · = not tested or not shown; [ ] = remark or other dose. Unless noted, the call rests on the fitted dose curve; in most records, active means well fitted curve in the direction sought with a large enough effect; inconclusive means small, poorly fitted or top-dose-only effect, or another doubt; inactive means no such curve, though single readings can be large; an effect the other way counts as inactive or inconclusive. Unless noted, on the % scale 0 is the no-effect control and ±100 the full control effect; potency means the concentration at half of the fitted maximal effect.
SMILES,PLK1 PBD inh,ALDH1A1 inh,RORgamma inh,VP16 counter,Sfp PPTase inh
CCOc1cc2c(cc1C=O)OC(C)C2 (centres undefined),3%,25µM*,13%,-19%,15%
COc1ccc(NCc2nnc(SCC(=O)c3ccc(OC)cc3)o2)cc1,-10%,16µM*,-36%,4%,-1%
CSCCC(NS(=O)(=O)c1ccccc1F)C(=O)OCc1ccccc1Cl (centres undefined),-7%,16µM*,18%,-7%,-9%
O=C(NC(=S)Nc1cccnc1)c1cc2ccccc2o1,-4%,?,?,-19%,18%
CCC(=O)Nc1cc2c(C)cc(=O)oc2cc1C,-4%,?,-4%,-8%,17%
CC(=O)NC1=C(Nc2ccc(N(C)C)cc2)C(=O)c2ccccc2C1=O,-10%,·,-59%,-18%,-14%
O=C(NC(=S)N1CCCCCC1)c1ccccc1Cl,-22%,-2%,0.79µM*,1µM*,-12%
Cc1nnc(SCc2nnc(-c3ccc(Cl)cc3)o2)n1-c1ccccc1,-15%,-15%,12%[10 µM],0%,-8%
Cc1cc(C)cc(NC(=S)NCCc2ccc(S(N)(=O)=O)cc2)c1,-9%,?,10µM*,?,12%
CC[C@H](C)[C@H](NC(=O)[C@H](Cc1ccc(O)cc1)NC(=O)[C@@H]1CCCN1C(=O)[C@H](CCCN=C(N)N)NC(=O)[C@H](CCCN=C(N)N)NC(=O)[C@@H]1CCCN1C(=O)[C@H](CCCCN)NC(=O)[C@H](CC(N)=O)NC(=O)[C@H](CCC(N)=O)NC(=O)[C@H](Cc1ccc(O)cc1)NC(=O)[C@H](CC(C)C)NC(=O)[C@@H]1CCC(=O)N1)C(=O)N[C@@H](CC(C)C)C(=O)O,·,·,17%,-2%,15%
C/C(=N\NC(=O)c1ccccc1O)c1cccs1,?,?,?,?,9%
Cn1cccc1/C=C1\SC(=S)N(NC(=O)c2ccccc2)C1=O,39%,-17%,?,5%,-22%
CCOC(=O)N1CCN(Cc2c(O)ccc3ccccc23)CC1,11µM*,?,2%,8%,-5%
Nn1cnnc1N/N=C/c1ccccc1C(F)(F)F,-21%,·,-15%,-5%,?
Cc1ccc(C2NC(=O)NC(O)(C(F)(F)F)C2C(=O)c2ccccc2)o1 (centres undefined),-9%,8.9µM*,-10%,?,-1%
CCOC=C1C(=O)N(C(C)=O)c2cc(OC)c(OC)cc21,-21%,·,·,·,·
CC[C@]1(O)CC2CN(CCc3c([nH]c4ccccc34)[C@@](C(=O)OC)(c3cc4c(cc3OC)N(C)[C@H]3[C@@](O)(C(=O)OC)[C@H](OC(C)=O)[C@]5(CC)C=CCN6CC[C@]43[C@@H]65)C2)C1 (some centres undefined),·,·,?,-9%,-27%
O=C(Nc1ccccc1N1CCCCC1)c1ccccc1F,-2%,?,-15%,-23%,?
O=S(=O)(NCCSc1ccccc1)c1ccc(F)cc1,24µM*,?,-25%,-9%,-3%
Cc1ccc(N=Cc2cc(Br)cc(Cl)c2O)cc1,-27%,13%,11µM*,0%,5%
CCN=C1NN=C(c2c[nH]c3ccccc23)CS1,-11%,-7%,?,-26%,?
CCOC(=O)CNC(=O)CSc1nc(-c2ccc(OC)cc2)ns1,21µM*,?,-19%,-5%,40µM*
Cc1cccc(C)c1NC(=O)C(c1ccccc1)N1CCN(C/C=C/c2ccccc2)CC1 (centres undefined),-6%,·,·,·,·
CCOC(=O)C1(C)CCN1C(=O)c1csnn1 (centres undefined),-1%,·,·,·,·
CC(=O)NC(c1ccccc1)c1nc(-c2cccc(C(F)(F)F)c2)cs1 (centres undefined),3%,·,·,·,·
SMILES,PLK1 PBD inh,ALDH1A1 inh,RORgamma inh,VP16 counter,Sfp PPTase inh
CC(C)=CCC[C@H](C)C[C@@H]1Cc2[nH][nH]c(=O)c2[C@@H](c2ccc(F)cc2)O1,-19%,·,·,·,·
CCn1nc(C)c(/C=N/NC(=S)Nc2ccc(Cl)cc2Cl)c1C,0%,-2%,1.8µM*,6.3µM*,0%
COc1cccc(-c2cnc(C(O)c3cc(C)c(OC)c(C)c3)[nH]2)c1 (centres undefined),-10%,·,·,·,·
Cc1ccccc1NC(=S)NC1CCN(Cc2ccccc2)CC1,8%,?,18µM*,?,-1%
O=C(CCCN1C(=O)/C(=C\c2ccccc2)SC1=S)Nc1ccc(O)cc1,-12%,?,2µM*,1.8µM*,-1%
Cc1ccc(-c2nc3[nH]c(=O)cc(NC(=O)C(C)C)n3n2)cc1,27µM*,·,-11%,-5%,2%
O=c1[nH]c2cc3c(cc2cc1CN(CCCO)Cc1nnnn1Cc1ccc(F)cc1)OCO3,-6%,?,8%,-8%,17%
CC(=O)OCC1OC(n2cc(F)c(=O)[nH]c2=O)C(OC(C)=O)C1OC(C)=O (centres undefined),-8%,·,·,·,·
O=C(N[C@@H]1CC[C@@H](CCn2cc(-c3ccccc3)nn2)O[C@@H]1CO)c1cnccn1,-10%,·,·,·,·
O=C(NC1=NCCS1)c1cccc2ccccc12,-8%,2%,11µM*,21%[10 µM],14%
O=S1(=O)CC(O)C(N=Nc2c(O)n(Cc3ccccc3)c3ccccc23)C1 (centres undefined),13µM*,·,6%,1%,0%
NC(=S)N/N=C/c1ccccc1OCc1cccc(Cl)c1,-1%,?,0.79µM*,4µM*,12%
C[C@H]1CN([C@@H](C)CO)C(=O)CCCn2cc(nn2)CO[C@@H]1CN(C)C(=O)Nc1cccc(F)c1,2%,·,·,·,·
CCc1nnc(NS(=O)(=O)c2ccc(NC(=S)NC(=O)/C=C/c3ccc(C(C)C)cc3)cc2)s1,21µM*,-73%,-5%,-28%,?
CC[C@@]1(c2ccccc2)C(=O)N(C(=O)OC)N1C(=O)OC,?,·,-36%,?,-25%
O=C(Nc1sc2c(c1C(=O)NC1CC1)CCCCCC2)c1ccco1,-22%,?,3%,24%,40µM*
COc1nc2ccccc2nc1CCC(=O)O,30µM*,1%,20%,-13%,16%
CC(C)c1ccccc1NC(=O)COC(=O)Cc1cccc(C(F)(F)F)c1,27µM*,16%,2%[10 µM],-4%,7%
CC(=O)N1CCc2cc(NC(=O)C3(C)CCN3Cc3ccc(C(C)C)cc3)ccc21 (centres undefined),4%,·,·,·,·
Cc1ccsc1/C=N/Nc1ncnc2nc[nH]c12,-5%,-4%,-16%,?,50µM*
CCOCC(=O)Nc1nnc(Cc2ccc(OC)c(OC)c2)s1,27µM*,-13%,21%[10 µM],5%,-3%
CN1/C(=C\C=C2/SC(=S)N(CC(=O)O)C2=O)C(C)(C)c2ccccc21,113%,-3%,26%,-10%[10 µM],22µM*
CCN1C(=O)C(O)(CC(=O)c2cc(C)ccc2C)c2ccccc21 (centres undefined),-4%,?,8%,4%,11%
O=[N+]([O-])c1cc(Cl)ccc1N1CCCC1,-11%,?,8%,-1%,-2%
Cc1ccc(C(=O)C2=C(O)C(=O)N(Cc3ccco3)C2c2cccc(Br)c2)o1 (centres undefined),-18%,·,2%,-3%,56µM*
CCC(=O)N/C(N)=N/c1nc(C)c2cc(C)c(C)cc2n1,13%,·,1µM*,3%,-3%
Cc1cc2n(n1)SC(Nc1cc(Cl)ccc1Cl)N2 (centres undefined),-27%,3.5µM*,0.5µM*,0.56µM*,2%
